# Assay results reported in PubChem BioAssay (NCATS).
# Results filed as inconclusive are left out. Active and inactive are the calls of the source. Calls come from the whole dose curve; as a rule, active = well fitted cell-killing curve with a large enough effect; inconclusive = small, poorly fitted or top-dose-only effect, or effect the other way; inactive = no such curve, though single readings can be large or run the other way.
# Test: Quantitative High-Throughput drug screen in 47 multiple myeloma cell lines against the NCATS MIPE library collection: MM1R_ATCC cell viability assay (AID 1918981); note: nearly all actives have a fitted effect of over 35% in size
# Conditions: MM1R multiple myeloma cells, CellTiter-Glo viability, 48 h; series mostly up to 45.8 µM
# Excerpt: PI: Beverly A. Mock Ph.D.
# Laboratory of Cancer Biology and Genetics,
# Center for Cancer Research, National Cancer Institute,
# National Institute of Health, Bethesda, Maryland
# Drug resistance and disease progression are common in multiple myeloma (MM) patients, underscoring the need for new therapeutic combinations. […] We hypothesized that effective combinations would reduce MYC expression and enhance p16 activity. […] These preclinical data identify potentially useful drug combinations for evaluation in drug-resistant MM and reveal potential mechanisms of combined drug sensitivity.
# Described herein is the primary MIPE qHTS used to cherrypick compounds. Validated compounds were then further tested for potential synergistic activiy.
# [1] Peat TJ, Gaikwad SM, Dubois W, Gyabaah-Kessie N, Zhang S, Gorjifard S, Phyo Z, Andres M, Hughitt VK, Simpson RM, Miller MA, Girvin AT, Taylor A, Williams D, D'Antonio N, Zhang Y, Rajagopalan A, Flietner E, Wilson K, Zhang X, Shinn P, Klumpp-Thomas C, McKnight C, Itkin Z, Chen L, Kazandijian D, Zhang J, Michalowski AM, Simmons JK, Keats J, Thomas CJ, Mock BA. Drug combinations identified by high-throughput screening promote cell cycle transition and upregulate Smad pathways in myeloma. Cancer Lett. 2023 Aug 1;568:216284. doi: 10.1016/j.canlet.2023.216284. Epub 2023 Jun 24. PMID: 37356470; PMCID: PMC10408729.
# SEQUENCE No. (e.g., 1, 2, 3, etc.); […] (e.g., Cells, Incubation, Reagent, etc.); VALUE and DESCRIPTION.
# 1; Cells; 5 uL; white, solid bottom 1536-well Greiner assay plate.
# 2; Compounds; 23 nL; Kalypsis pin tool (Wako USA) equipped with a 1536-well pin head to transfer to the assay plates.
# 3; Incubation; 48 hours; 37C incubation.
# 4; Reagent;5uL; CellTiter Glo (Promega).
# 5; Detector; 425V; Luminescence; Viewlux PerkinElmer.
# NOTES (numbers refer to Sequence numbers above)
# 1. The cell-based screening methods employed in this study were like those previously published. Briefly, the corresponding myeloma cell lines were screened in 1,536-well plates with 500 cells, 5-uL per well for inhibition of cell viability (assessed by measuring ATP levels with CellTiterGlo).
# 2. NCATS MIPE 4.0 library of approved and investigational drugs were added using the Kalypsis pin tool. Wells treated with DMSO only for 100% viability and media only for 0% viability were used as controls.
# 3. The assay plates were covered and incubated for 48 hours in a 37C, 5% CO2 incubator with controlled humidity.
# 4. After 48 hours, CellTilter-GloTM luminescent substrate mix (Promega) reagent was added to the assay plate and plates we incubated for 5 min at room temperature.
# 5. Signal was measured as median relative luminescence units on a ViewLux (PerkinElmer) multiplate reader.
# [1] Heske CM, Davis MI, Baumgart JT, Wilson K, Gormally MV, Chen L, Zhang X, Ceribelli M, Duveau DY, Guha R, Ferrer M, Arnaldez FI, Ji J, Tran HL, Zhang Y, Mendoza A, Helman LJ, Thomas CJ. Matrix Screen Identifies Synergistic Combination of PARP Inhibitors and Nicotinamide Phosphoribosyltransferase (NAMPT) Inhibitors in Ewing Sarcoma. Clin Cancer Res. 2017 Dec 1;23(23):7301-7311. doi: 10.1158/1078-0432.CCR-17-1121. Epub 2017 Sep 12. PMID: 28899971; PMCID: PMC6636827.
# Potency is the fitted concentration of half-maximal effect.
row,SMILES,Potency
1,COc1cc2nccc(Oc3ccc(NC(=O)Nc4ccc(F)cc4F)c(F)c3)c2cc1OC,2.96 µM (active)
2,CO[C@H]1O[C@@H]2O[C@@]3(C)CC[C@@H]4[C@@H](C)CC[C@@H]([C@H]1C)[C@@]24OO3,10.5 µM (active)
3,CCC[C@@H](NC(=O)[C@@H]1[C@H]2CCC[C@@H]2CN1C(=O)[C@@H](NC(=O)[C@@H](NC(=O)c1cnccn1)C1CCCCC1)C(C)(C)C)C(=O)C(=O)NC1CC1,18.7 µM (active)
4,CNC1CCC(N(Cc2cccc(-c3ccncc3)c2)C(=O)c2sc3ccccc3c2Cl)CC1 (stereo not given),18.7 µM (active)
5,c1cc(OCCN2CCCCC2)cc(-c2n[nH]c3ccc(-c4ncn[nH]4)cc23)c1,26.4 µM (active)
6,CO[C@H]1C=CO[C@@]2(C)Oc3c(C)c(O)c4c(O)c(c(C=NN5CCN(C)CC5)c(O)c4c3C2=O)NC(=O)C(C)=CC=C[C@H](C)[C@H](O)[C@@H](C)[C@@H](O)[C@@H](C)[C@H](OC(C)=O)[C@H]1C,0.533 µM (active)
7,Cc1cccc(Nc2nc(N[C@@H]3CCCC[C@H]3N)ncc2C(N)=O)c1,26.4 µM (active)
8,CN(C)CCN(C)C(=O)c1ccc(NC(=O)Nc2ccc(-c3nc(N4CCOCC4)c4ccn(CC(F)(F)F)c4n3)cc2)cc1,0.105 µM (active)
9,O=C1NC(=O)C(c2cnc3ccccn23)=C1c1cn2c3c(cccc13)CN(C(=O)N1CCOCC1)CC2,3.32 µM (active)
10,NS(=O)(=O)c1ccc(Nc2nc(OCC3CCCCC3)c3[nH]cnc3n2)cc1,14.8 µM (active)
11,CCC(C)SSc1ncc[nH]1 (stereo not given),5.26 µM (active)
12,OC[C@H]1O[C@@H](Oc2ccc(O)cc2)[C@H](O)[C@@H](O)[C@H]1O,inactive
13,Oc1ccc(C=Cc2cc(O)cc(O)c2)cc1,16.6 µM (active)
14,CC(C)CN(C[C@@H](O)[C@H](Cc1ccccc1)NC(=O)O[C@H]1CO[C@H]2OCC[C@H]21)S(=O)(=O)c1ccc(N)cc1,1.32 µM (active)
15,N=C1SC(=Cc2ccc(-c3ccc4c(c3)C(=O)NC4=O)o2)C(=O)N1c1ccc(Br)cc1,4.18 µM (active)
16,COc1cc2nc(-c3cc(F)ccc3O)nc(N[C@@H]3CNC[C@@H]3C(C)(C)O)c2cc1OC,9.35 µM (active)
17,CN[C@@H]1CN(c2ccc3c(=O)c(C(=O)O)cn(-c4nccs4)c3n2)C[C@@H]1OC,0.407 µM (active)
18,C[C@H]1COC2=C1C(=O)C(=O)c1c2ccc2c1CCCC2(C)C,20.9 µM (active)
19,COc1cc([C@H]2Oc3cc([C@H]4Oc5cc(O)cc(O)c5C(=O)[C@H]4O)ccc3O[C@H]2CO)ccc1O,23.5 µM (active)
20,O=c1[nH]nc(OCCCc2ccc(Cl)cc2)c(NCc2cccnc2)c1Br,16.6 µM (active)

row,SMILES,Potency
1,C=C1c2cccc(O)c2C(O)=C2C(=O)[C@@]3(O)C(O)=C(C(N)=O)C(=O)[C@@H](N(C)C)[C@@H]3[C@@H](O)[C@H]12,20.9 µM (active)
2,Nc1ncnc2c1ncn2[C@@H]1O[C@H](CO)[C@@H](O)[C@@H]1O,20.9 µM (active)
3,NC[C@H]1O[C@H](O[C@@H]2[C@@H](O)[C@@H](O[C@H]3O[C@H](CO)[C@@H](O)[C@H](N)[C@@H]3O)[C@H](N)C[C@@H]2N)[C@H](O)[C@@H](O)[C@H]1O,inactive
4,O=C(O)C1=CO[C@@H](O[C@@H]2O[C@H](CO)[C@H](O)[C@H](O)[C@H]2O)[C@@H]2C(CO)=CC[C@H]12,inactive
5,O=C1CCCC(=O)C1C(=O)c1ccc(C(F)(F)F)cc1[N+](=O)[O-],inactive
6,CCc1cccc(CC)c1NC(=O)N1Cc2[nH]nc(NC(=O)c3ccc(N4CCN(C)CC4)cc3)c2C1,14.8 µM (active)
7,CN1CCC(COc2cnc(-c3cccc(Cn4nc(-c5cccc(C#N)c5)ccc4=O)c3)nc2)CC1,18.7 µM (active)
8,NC1(C(=O)N[C@@H](CCO)c2ccc(Cl)cc2)CCN(c2ncnc3[nH]ccc23)CC1,0.148 µM (active)
9,COC(=O)[C@H](c1ccccc1Cl)N1CCc2sccc2C1,inactive
10,CC(=O)OCC(=O)[C@@]12OC(C)(C)O[C@H]1C[C@H]1[C@@H]3C[C@H](F)C4=CC(=O)C=C[C@]4(C)[C@@]3(F)[C@@H](O)C[C@@]12C,inactive
11,CCCCC[C@H](O)C=C[C@H]1[C@H](O)CC(=O)[C@H]1CC=CCCCC(=O)O,inactive
12,NC(N)=Nc1nc(CSCCC(N)=NS(N)(=O)=O)cs1,23.5 µM (active)
13,CC(=O)N1CCN(c2ccc(OCc3nn(C)c(C)c3-c3cccc4c(CCCOc5cc(C)c(Cl)c(C)c5)c(C(=O)O)n(Cc5cccnc5)c34)cc2)CC1,20.9 µM (active)
14,CCN1CCC(n2cc(CNc3cc(Cl)c4ncc(C#N)c(Nc5ccc(F)c(Cl)c5)c4c3)nn2)CC1,8.33 µM (active)
15,O=c1cc(-c2ccc(O)c(O)c2)oc2cc(O)cc(O)c12,inactive
16,CC[C@H]1OC(=O)[C@H](C)[C@@H](O[C@H]2C[C@@](C)(OC)[C@@H](O)[C@H](C)O2)[C@H](C)[C@@H](O[C@@H]2O[C@H](C)C[C@H](N(C)C)[C@H]2O)[C@](C)(O)C[C@H](C)C(=NOCOCCOC)[C@H](C)[C@@H](O)[C@]1(C)O,inactive
17,Cc1cnc(Nc2cccc(CN3CCOCC3)c2)nc1Nc1cccc(S(=O)(=O)NC(C)(C)C)c1,10.5 µM (active)
18,CN1N=C(N)c2cn([C@@H]3O[C@H](COP(=O)(O)O)[C@@H](O)[C@@H]3O)c3ncnc1c23,5.9 µM (active)
19,O=C(Nc1ncc(SCCN2CCCC2)s1)[C@]1(c2ccc(S(=O)(=O)C3CC3)cc2)C[C@@H]1C1CCCCC1,16.6 µM (active)
20,CNc1nc(Nc2ccc(C(=O)N3CCOCC3)cc2OC)ncc1Cl,5.9 µM (active)
